Assay outcomes deposited in PubChem BioAssay by National Center for Advancing Translational Sciences (NCATS).
The full list was thinned out, with hits kept by preference.
LmPK inhibitor: blocks Leishmania mexicana pyruvate kinase activity. Q27686. purified LmPK, Kinase-Glo ATP luminescence, 1 h. Potency, µM (titrated, usually from 57.5 µM), without a hit: at the top dose activity change, negative = inhibition, hits mostly inhibitors. 290,000 tested, 0.37% active; also: potency is read from the fitted curve at half-maximal effect; % is scaled to controls: 0 for no effect and ±100 for the full control effect
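ATP generated from ADP (0.1 mM) and PEP (0.5 mM) by 0.1 nM LmPK over 1 h at room temperature (pH 7.2 imidazole buffer) was detected by coupled luciferase luminescence. Values were normalized to uninhibited and no-enzyme wells.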
Tb PYK inh: inhibitors of Trypanosoma brucei pyruvate kinase; Potency, µM (series often up to 76.8 µM), inactives show top-dose activity, negative = inhibition, hits mostly inhibitors; Q57TT1; TbPYK enzyme, Kinase-Glo Plus ATP luminescence, 45 min; 410,000 tested, 0.12% active; also: potency is read from the fitted curve at half-maximal effect; % is scaled to controls: 0 for no effect and ±100 for the full control effect; nearly all actives have a fitted effect of over 50% in size
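In this concentration-response screen, enzyme-free wells defined baseline while DMSO plates tracked drift. Each reaction combined TbPYK, substrate, compound and 130 uM ADP for 45 min at room temperature. Kinase-Glo Plus luminescence gave the signal.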
RE007 growth inh: less growth of the S. pombe RE007 Vpr strain. S. pombe RE007 Vpr strain, BacTiter-Glo ATP luminescence, 24 h. AID 651644. 360,000 tested, 0.21% active. Potency, µM (series often up to 92.2 µM), for the others: at the top dose activity change, negative = less growth, hits mostly inhibitors; active = well fitted falling curve with a large enough effect; inconclusive = small, poorly fitted or top-dose-only effect; inactive = no such curve, though single readings can be large or run the other way; also: potency is read from the fitted curve at half-maximal effect; % is scaled to controls: 0 for no effect and ±100 for the full control effect; nearly all actives have a fitted effect of over 50% in size
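Fission yeast RE007 carrying one integrated HIV-1 vpr copy, seeded at OD 0.01 in PMG+AL medium with 23 nL pinned compound. Grown 24 h at 30 degrees; viability read by BacTiter-Glo luminescence after 5 min.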
Giardia FBPA inh: blocks Giardia fructose-bisphosphate aldolase activity | purified Giardia FBPA | Potency, µM (highest dose often 59.6 µM), for the others: at the top dose activity, negative = inhibition, most hits filed as inhibitors | 290,000 tested, 0.71% active | AID 2451; also: potency is read from the fitted curve at half-maximal effect; % is scaled to controls: 0 for no effect and ±100 for the full control effect; nearly all actives have a fitted effect of over 55% in size
Target sequence (A8B2U2 whole entry, looked up): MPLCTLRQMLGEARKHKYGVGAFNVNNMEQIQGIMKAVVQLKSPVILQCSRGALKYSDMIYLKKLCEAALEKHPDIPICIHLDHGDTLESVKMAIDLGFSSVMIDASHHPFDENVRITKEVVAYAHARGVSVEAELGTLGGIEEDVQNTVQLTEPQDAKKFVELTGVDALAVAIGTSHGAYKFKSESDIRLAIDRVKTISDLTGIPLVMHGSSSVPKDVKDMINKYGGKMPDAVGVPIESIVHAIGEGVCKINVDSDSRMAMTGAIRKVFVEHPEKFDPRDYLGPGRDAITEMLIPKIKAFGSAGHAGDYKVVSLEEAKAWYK
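40 nM FBPA preincubated 10 min at RT with compound (up to 57.5 uM final), then substrate plus GAPDH/TPI/NAD/arsenate coupling and diaphorase/resazurin added. Fluorescence read after 20 min at RT, 525/598 nm.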
Shiga inhibitor: blocks Shiga toxin action in Vero cells; Vero cells, Shiga toxin protein synthesis inhibition reporter; inhibition, % at 38.7 µM; 290,000 tested, 9.2% active; in the data active = inhibition mostly above about 28%, no sharp cut-off; inactive = mostly below about 43%; also: 0% is about no effect
Cycloheximide cs: affects cycloheximide protein synthesis inhibition readout, counter-screen; cell reporter, cycloheximide protein synthesis inhibition counterscreen; max response, %; 300,000 tested, 12% active; AID 2314; in the data active = max response mostly above about 13%, no sharp cut-off; inactive = mostly below about 14%; also: read at 38.3 µM for the half of the compounds with a filed dose; 0% is about no effect
* = called active by the depositor; ? = inconclusive; / = not tested or not shown; [ ] = dose if it differs, or a comment. Unless noted, calls follow the shape of the dose curve; as a rule, active = well fitted curve in the direction sought with a large enough effect; inconclusive = small, poorly fitted or top-dose-only effect, or another doubt; inactive = no such curve, though single readings can be large; an effect the other way counts as inactive or inconclusive.

SMILES	LmPK inhibitor	Tb PYK inh	RE007 growth inh	Giardia FBPA inh	Shiga inhibitor	Cycloheximide cs
Cc1ccc(C)c(OCc2nc3ccccc3[nH]2)c1	0%	-8%	?	-4%	88*	43*
COc1ccc(C(=O)CCc2ccccc2)c(O)c1	/	-4%	-6%	/	/	/
Cc1c(C(=O)NC(C)c2ccccc2)sc2ncnc(N(C)C3CCCCC3)c12 (configuration not stated)	/	-1%	/	/	/	/
O=C(Nc1cccn2ncnc12)c1ccc(Cl)cc1	-4%	2%	-24%	4%	45	12
CNC(=O)C1CCC(Cn2c(=O)c3sccc3n(Cc3ccccc3)c2=O)CC1 (configuration not stated)	/	2%	/	/	/	/
COc1ccc(S(=O)(=O)N2CCN(c3ccc(F)cc3)CC2)cc1C(=O)N1CCOCC1	1%	2%	-5%	0%	-5	1
CN(C)CCCN(C(=O)c1ccc(S(=O)(=O)N2CCc3ccccc3C2)cc1)c1nc2c(F)cccc2s1	-3%	0%	-6%	-23%	-6	32*
CCOc1cccc(C(=O)NNC(=O)C2C3C=CC(C3)C2C(=O)O)c1 (configuration not stated)	-1%	3%	-12%	/	28	20*
COc1ccc(-c2cc(C(F)(F)F)nc(S(=O)(=O)CCCC(=O)Nc3cc(C)on3)n2)cc1OC	-10%	-7%	1%	-2%	-1	25*
Cc1nn(C)c(C)c1CNC(=O)Nc1ccc(Cl)cc1	-3%	0%	4%	0%	145*	73*
Cc1cc2c(cc1NC(=O)c1ccccc1C)n(C)c(=O)c(=O)n2C	/	-3%	/	/	/	/
CCN(CC)CCCN1C=C2C(=O)C(C)(OC(=O)c3cccs3)C(=O)C=C2C=C1CCCC(=O)OC (configuration not stated)	3%[11.5 µM]	/	/	8%[12.9 µM]	/	/
Cn1ccnc1SCC(=O)Nc1cccc(Br)c1	/	-3%	/	/	/	/
CC(=O)Cn1cnc2sc(-c3ccccc3)cc2c1=O	1%	2%	?	8%	36*	39*
COc1cccc(NC(=O)CSc2nnc(-c3ccc(C)cc3)o2)c1	10%	-6%	-2%	1%	45*	28*
O=C(Nc1ccc(Cl)cc1)Nc1ccccc1Sc1ncc([N+](=O)[O-])s1	3%	-28%	-24%	-19%	63*	34*
Cc1cn2c(=O)cc(COC(=O)c3cccc(NC(=O)C(C)Oc4ccccc4)c3)nc2s1 (configuration not stated)	/	-4%	/	/	/	/
COc1ccc(C2=Nn3c(nnc3-c3cc(OC)ccc3OC)SC2)c(OC)c1	/	/	/	-2%	-4	-6
CCCn1c(/C=C/c2cc[n+](C)cc2)nc2ccccc21	-5%	-16%	-28%	-15%	-6	-3
Cc1ccc(N2CC(C)Cn3c2nc2c3c(=O)n(CC(=O)O)c(=O)n2C)cc1 (configuration not stated)	/	4%	/	/	/	/
Cc1cccc(C)c1OCc1cc(C(=O)NCC2COCCO2)no1 (configuration not stated)	-10%	4%	6%	/	-23	14
CCCCN1CC(O)=C(c2nc3ccccc3s2)C1=N	4%	3%	?	0%	44	25*
CC(C)c1ccc(NC(=O)c2ccccc2NC(=O)C2CCCCC2C(=O)O)cc1 (configuration not stated)	0%	-4%	8%	20%	60*	39*
O=C(NCC1CCCO1)c1cc2ccccc2nc1Cl (configuration not stated)	-3%	2%	12%	9%	76*	28*
CCCCNC(=O)c1nnn(-c2ccccc2)c1N	-2%	-9%	-5%	-3%	49*	27*
SMILES	LmPK inhibitor	Tb PYK inh	RE007 growth inh	Giardia FBPA inh	Shiga inhibitor	Cycloheximide cs
CC(C)C(=O)Nc1ccc(NC(=O)c2cccnc2)cn1	0%	3%	1%	0%	30	8
CNC(=O)c1cc2ccc(OC)cc2oc1=O	-3%	3%	-25%	-2%	15	12*
Cc1ccc2c(c1)C1(C=CC(=O)C=C1)CC(=O)N2C	/	/	/	-14%	-5	16
CS(=O)(=O)NN1C(=O)c2ccccc2NC1c1ccccc1F (configuration not stated)	0%	-11%	-7%	-3%	25	0
COc1ccccc1CN(C)C(=O)COC(=O)c1ccc(Cl)nc1	/	-6%	-8%	/	/	/
C/C(=N\NC(=S)NCc1ccccc1)c1ccc(Br)cc1	0%	3%	-19%	0%	25	2
COc1cccc(-c2nnc(Nc3nc4c(F)cccc4s3)o2)c1	5%	-1%	-1%	25%	82*	38
O=C1C=CC(=O)C(C2=C3C(=O)N(CCc4ccccc4)CC(=O)N3CCC2)=C1	?	2.5µM*	-11%	18µM*	18	4
CCOc1ccc(NC(=O)CSc2nccn2Cc2ccco2)cc1	-3%	-4%	2%	9%	41*	31*
O=C(O)C(=O)/C(=C\c1cccc2ccccc12)c1ccc2ccccc2n1	11%	3%	-9%	6%	-11	1
Cc1nn(C)c(C(=O)NC(=S)Nc2ccccc2O)c1Cl	1%	-2%	-25%	/	19	10*
Cc1ccc(NC(=S)Nc2cc(-c3ccccc3)[nH]n2)cc1Cl	-2%	1%	-5%	-1%	48*	13*
O=C(Nc1nc2c(s1)CCCC2)c1ccc2ncsc2c1	-1%	-29%	-16%	-12%	67*	41*
Cc1ccc(NC(=O)N2CCCCC2)cc1NC(=O)N1CCCCC1	9%	-5%	/	2%	-4	3
Cc1ccc(NS(=O)(=O)c2ccc(C(=O)NCc3cccnc3)cc2)cc1	-8%	12%	-24%	/	76*	55*
CCOc1ccc(OCCSc2nnnn2-c2ccccc2)cc1	-5%	5%	-5%	1%	-7	-1
COC(=O)c1cccc(NC(=O)c2cnccn2)c1	-6%	1%	-2%	-2%	-3	-1
CCN(Cc1cccc(F)c1)C(=O)c1ccc2ccccc2n1	3%	-4%	4%	-7%	62	40*
O=S(=O)(NNc1ncc(C(F)(F)F)cc1Cl)c1ccccc1	/	-13%	2%	/	/	/
CCOC(=O)C1(Cc2ccccc2)CCCN(C2CCN(C(C)=O)CC2)C1 (configuration not stated)	0%	-6%	1%	-1%	-3	-1
CCOC(=O)C1CCCN(C(=O)c2ccc3c(c2)sc2nc(-c4cccc(OC)c4)cn23)C1 (configuration not stated)	/	6%	/	/	/	/
